Measurements reported in the supplement of paper PMC10681739.

target: T1, ETS1 (UniProt P14921); test: ETS1 binding intensity (PBM fluorescence) in presence of RUNX1, normalised to ETS1-only experiment (arbitrary fluorescence units); higher = stronger binding; conditions: ETS1 concentration 1 nM; RUNX1 concentration 25 nM
T1 sequence: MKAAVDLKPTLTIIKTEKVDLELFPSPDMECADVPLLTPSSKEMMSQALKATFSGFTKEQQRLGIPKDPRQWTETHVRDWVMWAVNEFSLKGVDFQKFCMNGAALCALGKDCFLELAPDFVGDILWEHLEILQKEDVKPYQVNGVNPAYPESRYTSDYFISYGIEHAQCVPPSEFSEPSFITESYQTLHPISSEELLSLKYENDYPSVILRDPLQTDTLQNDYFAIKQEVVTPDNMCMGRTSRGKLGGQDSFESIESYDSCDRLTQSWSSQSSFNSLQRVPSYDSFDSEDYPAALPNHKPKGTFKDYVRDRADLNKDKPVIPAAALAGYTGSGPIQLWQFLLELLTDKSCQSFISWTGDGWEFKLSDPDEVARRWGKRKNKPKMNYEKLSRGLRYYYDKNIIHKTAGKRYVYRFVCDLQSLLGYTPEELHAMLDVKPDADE
Description: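 Cooperative genomic-context PBM: 36-bp genomic probes with neighbouring ETS1 and RUNX1 sites, double-stranded on Agilent 4x180k arrays. Full-length recombinant human ETS1 (1 nM) was incubated alone or with RUNX1 (25 nM) and detected with anti-ETS1 antibody plus Alexa488 secondary. Value is the median fluorescence intensity over 4 replicate spots; the ETS1+RUNX1 data were normalised to the ETS1-only data using probes without RUNX1 sites. The 36-bp variable region sits on the array probe with constant linker/primer flanks that are not printed.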

Sequence | ETS1 binding intensity
GTAAATAAAGAGGAAGTCCCTATGCGGGGGATGGGG | 2060
CAGGCACACATCCGGGAGCGGCCTGCGCCGCAAGGC | 661
GCGATCGGAGCGGAAGTGGAGCTACCGCCACCGCCG | 8910
AAACCAGAGAGGAAGTGGCACCACATGGCCAGACTG | 2150
GGTTTCACTTCCTGCGTTGGGCCTTGTGGCCTCCTT | 787
AACCCCAAAACGGAAACACCGGAGCCACAAGCTGAG | 961
AGGAGCCGGAAGTCCCGCCCACGCACCCCCCGCAGG | 8270
GTGGGAGCGGAAGCCTGAGCGGCCTGCGGCCTCCGG | 1070
GGTTTAACGTTTCCGGTTTGTGGCTAGTTTCTTGTC | 12500
CTGTGAGGCGGAAGTGGCGGGCTCTGTGGGCGCAAG | 8270
GCGCGGGCAACTTCCGGTGTGGGTGACGAGTGGTGG | 12700
TCTCCCGGAACTGCTCCTTCACCATGATGACCGCTG | 542
AAATCCACTCAGAGGAAACCACAGGCCTGGCCCAGC | 622
GGCCGGCTTCCGGGGCGGGTGGAAAGGAGCCACAAG | 498
TGATTAAAAACAGGATGTGGGTGAATAGTCATGCAT | 7580
CGGCAGGGAAGCAGGAAACCGCGAGTGGAGAAAGGG | 3790
CTATATCACATCCTTTCTCTGACCGCGCTGACTTCG | 481
GGGGTCAGGAAATGGGTGTGCCGCGGGTAAGGCGCT | 921
GGCAGGAAAGAGCTGATGCATTTCAACCGCAGCCTG | 2430
AGCCCCTACCACTTCCCCCCACAGCAGTTCTGAGAT | 755

Sequence | ETS1 binding intensity
CATCAAAAACAGAGGAAGCCACAGCAAATTGCTGCC | 418
TCTAGTTCTGGTTTCCGGACCGCATTCGGAACTAGA | 1390
TTCTTCACTTCCTTCTCTCCGTGGTTTCGCCATTAG | 436
TGCACGGTAAGCAGGAAGCTGCGGCCGAGCTGAGTC | 3120
GCGGAGGCGGAAGTCGTGCTGCTGCTGACCACGGCT | 3170
TTATTTCCGGTGTTGATCTTTTTAGTGGTACCAGGC | 3640
GAGATACACAGCGACATCCGCCCGCAAGAGCATGGT | 1090
GGCTTCCTGCCCAACTACCAAGAAAAAGCCACAAAG | 962
GGGGGCAGGAAGCAGTGCAGCTCCTTAACCCACTTC | 892
CAGATCCGGCGTGGACGAAGCTCGGGAACCACAACA | 456
CGGGGACCACTGTCAGGATGTGGTCACTGGAGTCAC | 8350
TTGGAAACAGACAGGAAGCCACAGGCAGTAAACATT | 3670
CAGCGGCCGTCGCGGGAAGTGCGGTCGCCGCGGCCA | 1120
AGTCTCGTTTCCTGTGCGCTGTGGCCACCTGGCAGC | 1050
GCACAGGCCGGAAGGAAAAGGGTTGTGGGGCTCATT | 1180
CCAACACGGATACAAAAAATATCTCTCTACCACACT | 531
GGTTGTAAGTTCACAGGATGTGGTGTGTCCCTGTGG | 6360
AGCTCAATTTCCTGGCGTGTAACATGGCCACAAGGG | 595
GAACACGGAAACACTGAGCTTTTACTTTGACCACAC | 440
TGATGCACTTCCTGAGGGCCCGCATGTGGTAAACAC | 880
